# Reference: PubChem BioAssay
# “And” between values parts separate entries of the source, which are not always exact repeats. Equal entries are not always repeated. Inconclusive results are not listed. The source made the active and inactive calls.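 Rule for the calls, unless noted: active = compounds whose cell count with miR-34 switched on is under 0.7 times the count with it off; inactive = the rest.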
# How the values were obtained:
# [1] = target: 6-phosphogluconate dehydrogenase, decarboxylating (Homo sapiens) (UniProt P52209); experiment: inhibition of human phosphogluconate dehydrogenase – biochemical, recombinant enzyme, NADPH absorbance, primary screen (AID 1159550;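 active = at least 20% inhibition of 6-phosphogluconate dehydrogenase activity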); details: recombinant 6PGD, NADPH absorbance 341 nm; at 10 µM; stronger effect = higher value
# Sequence of 6-phosphogluconate dehydrogenase, decarboxylating (Homo sapiens) (P52209 whole entry, looked up): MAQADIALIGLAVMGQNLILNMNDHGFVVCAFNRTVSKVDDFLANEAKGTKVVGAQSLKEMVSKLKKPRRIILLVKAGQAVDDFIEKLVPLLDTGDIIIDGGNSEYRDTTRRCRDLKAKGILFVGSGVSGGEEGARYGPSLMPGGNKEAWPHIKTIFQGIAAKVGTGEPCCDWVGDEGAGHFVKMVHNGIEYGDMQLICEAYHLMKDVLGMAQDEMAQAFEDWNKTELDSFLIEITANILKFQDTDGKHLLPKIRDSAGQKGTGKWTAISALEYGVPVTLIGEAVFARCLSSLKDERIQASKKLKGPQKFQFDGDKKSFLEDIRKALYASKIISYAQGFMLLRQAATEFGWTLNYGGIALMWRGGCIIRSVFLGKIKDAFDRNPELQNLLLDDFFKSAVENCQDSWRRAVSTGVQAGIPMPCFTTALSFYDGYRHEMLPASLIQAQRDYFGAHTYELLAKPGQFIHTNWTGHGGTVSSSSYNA
# [2] = viability loss with induced miR-34 in A549 – imaging, A549 dox-inducible miR-34, nuclei and caspase counts, primary screen (AID 1347080); details: A549 miR-34 inducible, Hoechst nuclei count, 48 h
# [3] = galactose survival enhancers in mitochondrial complex I cybrids – cell-based, galactose medium, ATP luminescence, primary screen (AID 1645843;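 active = z-score of at least 1.8 in each of two replicates, scored against plate mean and spread of sample wells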;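 note: positive z means more ATP and so rescue of galactose-driven cybrid death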); details: complex I mutant cybrid cells, 72 h, stronger effect = higher value
# [4] = P. berghei load reduction in hepatocytes – cell-based, HepG2, luciferase luminescence, HepG2 viability, primary screen (AID 624349; in the data active = parasite load remaining mostly below about 12%, no sharp cut-off; inactive = mostly above about 10%;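 note: 100% = mean of DMSO negative control wells on the same plate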); details: P. berghei liver stage in HepG2, luciferase luminescence, concentration not given here; parasite load remaining: stronger effect = lower value; viability: measured here: HepG2 viability without parasites
# [5] = MELAS cybrid and Rieske KO viability enhancers – cell-based, MELAS cybrids, Rieske KO mouse fibroblasts, CellTiter-Glo, primary screen (AID 1508586;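 active = mean z-score across replicates of 1.96 or higher in either the MELAS or the Rieske mutant cell line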;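 note: z relative to plate mean and SD of compound and empty wells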); details: low glucose
# [6] = target: NAD(+) hydrolase SARM1 (Homo sapiens) (UniProt Q6SZW1); experiment: blocking NAD cleavage by SARM1 SAM-TIR – cell lysate, NAD-Glo luminescence (AID 1508614;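 active = compound whose remaining NAD level is above about 45 nM, limit read from the data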;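 note: higher remaining NAD means stronger inhibition of SARM1 NADase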); details: SAM-TIR HEK293T lysate NADase, at 1 µM, stronger effect = higher value
# Sequence of NAD(+) hydrolase SARM1 (Homo sapiens) (Q6SZW1 whole entry, looked up, the tested form may be a part): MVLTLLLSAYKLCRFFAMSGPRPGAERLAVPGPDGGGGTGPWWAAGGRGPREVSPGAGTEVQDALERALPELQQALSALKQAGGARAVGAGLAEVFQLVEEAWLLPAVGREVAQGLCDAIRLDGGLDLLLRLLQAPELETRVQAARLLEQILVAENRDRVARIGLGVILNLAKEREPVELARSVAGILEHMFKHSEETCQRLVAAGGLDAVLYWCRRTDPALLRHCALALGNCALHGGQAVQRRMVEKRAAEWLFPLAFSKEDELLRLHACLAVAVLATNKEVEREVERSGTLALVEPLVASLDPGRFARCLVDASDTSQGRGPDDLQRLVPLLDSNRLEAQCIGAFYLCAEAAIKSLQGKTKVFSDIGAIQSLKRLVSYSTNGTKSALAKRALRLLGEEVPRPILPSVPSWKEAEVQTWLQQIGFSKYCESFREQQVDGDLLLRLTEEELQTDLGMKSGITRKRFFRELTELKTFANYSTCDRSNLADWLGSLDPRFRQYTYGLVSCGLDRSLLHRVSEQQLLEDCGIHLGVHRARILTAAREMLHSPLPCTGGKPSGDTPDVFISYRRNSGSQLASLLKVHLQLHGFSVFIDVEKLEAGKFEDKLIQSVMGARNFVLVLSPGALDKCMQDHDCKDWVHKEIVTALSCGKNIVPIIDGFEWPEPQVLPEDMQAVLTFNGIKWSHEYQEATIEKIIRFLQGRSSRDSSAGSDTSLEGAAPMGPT
# [7] = target: Mitogen-activated protein kinase 7 (Homo sapiens) (UniProt Q13164); experiment: Gal4-ERK5 driven luciferase induction – cell-based, HTS, primary screen (AID 1508626;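 active = luciferase signal above three times the same-plate solvent-only control wells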;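 note: luciferase driven by Gal4-ERK5 fusion binding five Gal4 sites before minimal TATA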); details: HeLa Gal4-ERK5 transactivation, 18 h, at 5 µM, stronger effect = higher value
# Sequence of Mitogen-activated protein kinase 7 (Homo sapiens) (Q13164 whole entry, looked up, the tested form may be a part): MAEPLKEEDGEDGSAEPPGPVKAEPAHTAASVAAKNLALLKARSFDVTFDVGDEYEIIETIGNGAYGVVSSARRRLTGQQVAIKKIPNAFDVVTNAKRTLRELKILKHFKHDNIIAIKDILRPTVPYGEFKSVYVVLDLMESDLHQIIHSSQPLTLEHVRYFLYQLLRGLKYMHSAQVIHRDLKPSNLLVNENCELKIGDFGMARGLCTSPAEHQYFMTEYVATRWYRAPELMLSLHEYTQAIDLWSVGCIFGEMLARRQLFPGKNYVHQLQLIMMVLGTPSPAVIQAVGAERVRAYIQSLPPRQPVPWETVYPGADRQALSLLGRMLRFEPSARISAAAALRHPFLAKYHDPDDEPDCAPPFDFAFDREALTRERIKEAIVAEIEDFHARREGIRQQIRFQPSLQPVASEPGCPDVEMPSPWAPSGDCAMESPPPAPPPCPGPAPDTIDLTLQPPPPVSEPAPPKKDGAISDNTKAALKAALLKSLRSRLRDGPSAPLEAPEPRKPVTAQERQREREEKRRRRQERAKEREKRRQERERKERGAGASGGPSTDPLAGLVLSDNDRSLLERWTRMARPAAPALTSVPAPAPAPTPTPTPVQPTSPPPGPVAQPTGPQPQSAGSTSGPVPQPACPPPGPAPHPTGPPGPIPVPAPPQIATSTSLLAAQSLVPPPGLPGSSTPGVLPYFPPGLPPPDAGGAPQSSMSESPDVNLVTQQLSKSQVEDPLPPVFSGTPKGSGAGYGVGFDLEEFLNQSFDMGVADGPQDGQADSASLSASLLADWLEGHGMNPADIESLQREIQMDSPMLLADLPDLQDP
# [8] = compounds altering viability of human ES cells (AID 493140; call rule not given here;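 note: cells exposed to compounds for four days before counting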); details: human embryonic stem cell survival screen; stronger effect = higher value
# [9] = viability loss in pontine glioma line – cell-based, SU-DIPG-XIII, MIPE4.0, CellTiter-Glo, qHTS, dose response (AID 1347061; cut-off not given, nearly all actives have AC50 up to about 37 µM;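 note: cells exposed to compound for 48 hours before readout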); details: CellTiter-Glo ATP luminescence
# [10] = viability loss in pontine glioma line – cell-based, SU-DIPG-IV, MIPE4.0, CellTiter-Glo, qHTS, dose response (AID 1347063; cut-off not given, nearly all actives have AC50 up to about 30 µM;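 note: compound exposure lasted 48 hours before the viability readout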); details: CellTiter-Glo ATP luminescence
# [11] = viability loss in pontine glioma line – cell-based, JHH-DIPG-1, MIPE4.0, CellTiter-Glo, qHTS, dose response (AID 1347062; cut-off not given, nearly all actives have AC50 up to about 27 µM); details: JHH-DIPG-1 viability, CellTiter-Glo ATP luminescence
# [12] = stronger effect = lower value, cell number ratio, induced over uninduced
# [13] = measured here: relative caspase fold change +Dox/-Dox
# [14] = measured here: total cells with miR-34 induction, stronger effect = lower value
# [15] = measured here: total cells without miR-34 induction
# [16] = MELAS cybrid survival, CellTiter-Glo 48 h, stronger effect = higher value
# [17] = Rieske KO mouse fibroblast survival, CellTiter-Glo 72 h
smiles,measurement,setting,value
CN(C)c1nc(N)c(C(=O)N=C(N)N)nc1Cl,inhibition,[1],11.7% (inactive)
same,fold change,[2]; [12],1.07 (inactive)
same,fold change,[2]; [13],1.7
same,cell count,[2]; [14],10400
same,cell count,[2]; [15],9710
same,z-score,[3],0.335 (inactive)
CCOc1nc2cccc(C(=O)OC(C)OC(=O)OC3CCCCC3)c2n1Cc1ccc(-c2ccccc2-c2nn[nH]n2)cc1 (stereo not given),parasite load remaining,[4],137% (inactive) and 50.7% (inactive)
same,viability,[4],83.9% and 101%
same,inhibition,[1],2.36% (inactive)
same,fold change,[2]; [12],0.972 (inactive) and 0.852 (inactive)
same,fold change,[2]; [13],0.675 and 3.41
same,cell count,[2]; [14],8090 and 11000
same,cell count,[2]; [15],8320 and 12900
same,z-score,[5]; [16],0.432 (inactive)
same,z-score,[5]; [17],-0.0296
same,remaining NAD,[6],10 nM (inactive)
same,luciferase signal,[7],40 AU (inactive)
CSC(N)=NCCC[C@H](N)C(=O)O,inhibition,[1],-13.5% (inactive)
same,fold change,[2]; [12],1.1 (inactive) and 0.994 (inactive)
same,fold change,[2]; [13],0.973 and 0.749
same,cell count,[2]; [14],11000 and 6220
same,cell count,[2]; [15],10000 and 6260
same,z-score,[3],0.215 (inactive)
C#C[C@]1(O)CC[C@H]2[C@@H]3CCC4=C(CCC(=O)C4)[C@H]3CC[C@@]21C,survival,[8],25.3 (inactive)
same,parasite load remaining,[4],17.7% (inactive) and 100% (inactive)
same,viability,[4],48% and 90.5%
same,inhibition,[1],-2.85% (inactive)
same,fold change,[2]; [12],0.896 (inactive)
same,fold change,[2]; [13],0.927
same,cell count,[2]; [14],7990
same,cell count,[2]; [15],8920
same,z-score,[5]; [16],0.723 (inactive)
same,z-score,[5]; [17],0.808
same,remaining NAD,[6],10 nM (inactive)
same,luciferase signal,[7],44 AU (inactive)
O[C@H]1[C@H]2c3cc4c(cc3CN3CCC(=C[C@@H]1O)[C@H]23)OCO4,inhibition,[1],9.07% (inactive)
same,fold change,[2]; [12],1.05 (inactive)
same,fold change,[2]; [13],1.33
same,cell count,[2]; [14],1670
same,cell count,[2]; [15],1580
C=C(C)C1CC=C(C(=O)O)CC1 (stereo not given),inhibition,[1],7.19% (inactive)
same,fold change,[2]; [12],0.98 (inactive)
same,fold change,[2]; [13],1.41
same,cell count,[2]; [14],9720
same,cell count,[2]; [15],9920
same,z-score,[3],1.06 (inactive)
C[C@H]1[C@H](C)CC[C@]2(C(=O)O)CC[C@]3(C)C(=CC[C@@H]4[C@@]5(C)CC[C@H](O)C(C)(C)[C@@H]5CC[C@]43C)[C@H]12,parasite load remaining,[4],32.3% (inactive)
same,viability,[4],73.8%
same,inhibition,[1],14.7% (inactive)
same,outcome,[9],inactive
same,AC50,[10],42.9 µM (active)
same,fold change,[2]; [12],0.941 (inactive)
same,fold change,[2]; [13],1.58
same,cell count,[2]; [14],8760
same,cell count,[2]; [15],9310
same,luciferase signal,[7],40 AU (inactive)
NCCCCCCNS(=O)(=O)c1cccc2c(Cl)cccc12,inhibition,[1],8.63% (inactive)
same,fold change,[2]; [12],0.955 (inactive)
same,fold change,[2]; [13],0.859
same,cell count,[2]; [14],4060
same,cell count,[2]; [15],4250
C=C[C@H]1CN2CCC1C[C@@H]2[C@@H](O)c1ccnc2ccc(OC)cc12 (stereo not given in full),survival,[8],6.17 (inactive)
same,parasite load remaining,[4],28.6% (inactive)
same,viability,[4],94.6%
same,inhibition,[1],-0.543% (inactive)
same,fold change,[2]; [12],1.07 (inactive)
same,fold change,[2]; [13],1.29
same,cell count,[2]; [14],9920
same,cell count,[2]; [15],9300
same,z-score,[3],-1.04 (inactive)
COc1ccc2ccc(=O)oc2c1CC=C(C)C,inhibition,[1],9.51% (inactive)
same,outcome,[11],inactive
same,outcome,[10],inactive
same,fold change,[2]; [12],0.94 (inactive)
same,fold change,[2]; [13],0.78
same,cell count,[2]; [14],8510
same,cell count,[2]; [15],9050
same,z-score,[5]; [16],-0.211 (inactive)
same,z-score,[5]; [17],-1.1
same,luciferase signal,[7],36 AU (inactive)
